Data taken from PubChem BioAssay AID1159580 (chemical genetic matrix, 2015).
Among all 5,500 compounds or so, about 2,000 (36%) were called active. Roughly 18% stayed inconclusive and do not appear here. No stated cut-off is given here; in the data, active means normalized growth mostly below about 0.91 (no sharp cut-off); inconclusive means no clear call, values can overlap the other calls; inactive means mostly above about 0.92. The list shows a part of the results.

Experiment: chemical genetic growth profiling, strain panel (AID 1159580);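 further: tested at 20 µM; growth read once vehicle control cultures reached saturation at 30 °C; 1 = growth at the plate median or of vehicle wells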
Details: growth OD

Measured: normalized growth

Nc1nccs1
inactive: S. cerevisiae deletion strains, locus YJL187C, strain SWE1 (second series), stronger effect = lower value 0.947 | S. cerevisiae deletion strains, locus YJL187C, strain SWE1, stronger effect = lower value 0.998 | S. cerevisiae deletion strains, locus YJR043C, strain POL32, stronger effect = lower value 0.985 | S. cerevisiae deletion strains, locus YKL009W, strain mrt4, stronger effect = lower value 0.985 | S. cerevisiae deletion strains, locus YKL068W, stronger effect = lower value 0.981 | S. cerevisiae deletion strains, locus YKL085W, strain MDH1 (second series), stronger effect = lower value 0.981 | S. cerevisiae deletion strains, locus YKL085W, strain MDH1, stronger effect = lower value 0.981 | S. cerevisiae deletion strains, locus YKL160W, strain elf1, stronger effect = lower value 0.98 | S. cerevisiae deletion strains, locus YKL190W, strain CNB1, stronger effect = lower value 0.992 | S. cerevisiae deletion strains, locus YKR001C, strain vps1, stronger effect = lower value 0.985 | S. cerevisiae deletion strains, locus YKR026C, strain gcn3, stronger effect = lower value 0.995 | S. cerevisiae deletion strains, locus YKR091W, strain srl3, stronger effect = lower value 0.998 | S. cerevisiae deletion strains, locus YLL001W, strain dnm1, stronger effect = lower value 0.947 | S. cerevisiae deletion strains, locus YLL026W, stronger effect = lower value 0.993 | S. cerevisiae deletion strains, locus YLL041C, strain sdh2, stronger effect = lower value 0.991 | S. cerevisiae deletion strains, locus YLR027C, strain aat2, stronger effect = lower value 0.988 | S. cerevisiae deletion strains, locus YLR039C, strain RIC1, stronger effect = lower value 0.929 | S. cerevisiae deletion strains, locus YLR058C, strain SHM2, stronger effect = lower value 0.974 | S. cerevisiae deletion strains, locus YLR102C, strain apc9, stronger effect = lower value 0.996 | S. cerevisiae deletion strains, locus YLR221C, strain rsa3, stronger effect = lower value 0.992 | S. cerevisiae deletion strains, locus YLR258W, strain gsy2, stronger effect = lower value 1 | S. cerevisiae deletion strains, locus YLR262C, strain YPT6 (second series), stronger effect = lower value 0.939 | S. cerevisiae deletion strains, locus YLR262C, strain YPT6, stronger effect = lower value 0.929 | S. cerevisiae deletion strains, locus YLR268W, strain sec22, stronger effect = lower value 0.968 | S. cerevisiae deletion strains, locus YLR320W, strain mms22, stronger effect = lower value 1 | S. cerevisiae deletion strains, locus YLR330W, strain CHS5, stronger effect = lower value 0.993 | S. cerevisiae deletion strains, locus YLR342W, strain FKS1 (second series), stronger effect = lower value 1.03 | S. cerevisiae deletion strains, locus YLR342W, strain FKS1, stronger effect = lower value 0.975 | S. cerevisiae deletion strains, locus YLR357W, strain rsc2, stronger effect = lower value 0.945 | S. cerevisiae deletion strains, locus YLR370C, strain arc18, stronger effect = lower value 0.991 | S. cerevisiae deletion strains, locus YLR371W, strain rom2, stronger effect = lower value 0.999 | S. cerevisiae deletion strains, locus YLR384C, strain iki3, stronger effect = lower value 0.976 | S. cerevisiae deletion strains, locus YLR418C, strain cdc73, stronger effect = lower value 1.03 | S. cerevisiae deletion strains, locus YML016C, strain PPZ1, stronger effect = lower value 0.984 | S. cerevisiae deletion strains, locus YML032C, strain rad52, stronger effect = lower value 0.984 | S. cerevisiae deletion strains, locus YML120C, strain ndi1, stronger effect = lower value 0.99 | S. cerevisiae deletion strains, locus YML124C, strain tub3, stronger effect = lower value 0.985 | S. cerevisiae deletion strains, locus YMR058W, strain fet3, stronger effect = lower value 0.988 | S. cerevisiae deletion strains, locus YMR078C, strain ctf18, stronger effect = lower value 0.979 | S. cerevisiae deletion strains, locus YMR125W, strain sto1, stronger effect = lower value 0.988 | S. cerevisiae deletion strains, locus YMR129W, stronger effect = lower value 0.996 | S. cerevisiae deletion strains, locus YMR205C, strain PFK2, stronger effect = lower value 0.983 | S. cerevisiae deletion strains, locus YMR223W, strain ubp8, stronger effect = lower value 1.04 | S. cerevisiae deletion strains, locus YMR231W, strain pep5, stronger effect = lower value 0.99 | S. cerevisiae deletion strains, locus YMR307W, strain GAS1, stronger effect = lower value 1.07 | S. cerevisiae deletion strains, locus YNL067W, strain RPL9B, stronger effect = lower value 0.954 | S. cerevisiae deletion strains, locus YNL071W, strain lat1, stronger effect = lower value 1 | S. cerevisiae deletion strains, locus YNL128W, strain TEP1, stronger effect = lower value 1.01 | S. cerevisiae deletion strains, locus YNL209W, strain ssb2, stronger effect = lower value 0.991 | S. cerevisiae deletion strains, locus YNL233W, strain BNI4, stronger effect = lower value 0.96 | S. cerevisiae deletion strains, locus YNL248C, strain rpa49, stronger effect = lower value 1.02 | S. cerevisiae deletion strains, locus YNL250W, strain rad50, stronger effect = lower value 0.989 | S. cerevisiae deletion strains, locus YNL271C, strain bni1, stronger effect = lower value 0.978 | S. cerevisiae deletion strains, locus YNL298W, strain CLA4, stronger effect = lower value 0.999 | S. cerevisiae deletion strains, locus YNL307C, strain MCK1, stronger effect = lower value 0.988 | S. cerevisiae deletion strains, locus YNL322C, strain KRE1 (second series), stronger effect = lower value 0.985 | S. cerevisiae deletion strains, locus YNR049C, strain mso1, stronger effect = lower value 0.987 | S. cerevisiae deletion strains, locus YNR052C, strain pop2, stronger effect = lower value 0.998 | S. cerevisiae deletion strains, locus YOL006C, strain TOP1, stronger effect = lower value 0.899 | S. cerevisiae deletion strains, locus YOL012C, strain htz1 0.795 | S. cerevisiae deletion strains, locus YOL147C, strain pex11, stronger effect = lower value 0.993 | S. cerevisiae deletion strains, locus YOR001W, strain rrp6, stronger effect = lower value 0.983 | S. cerevisiae deletion strains, locus YOR061W, strain CKA2, stronger effect = lower value 0.958 | S. cerevisiae deletion strains, locus YOR069W, strain VPS5, stronger effect = lower value 0.99 | S. cerevisiae deletion strains, locus YOR070C, strain gyp1, stronger effect = lower value 0.999 | S. cerevisiae deletion strains, locus YOR080W, strain dia2, stronger effect = lower value 0.977 | S. cerevisiae deletion strains, locus YOR083W, strain WHI5, stronger effect = lower value 0.971 | S. cerevisiae deletion strains, locus YOR106W, strain vam3, stronger effect = lower value 0.955 | S. cerevisiae deletion strains, locus YOR136W, strain idh2, stronger effect = lower value 0.988 | S. cerevisiae deletion strains, locus YOR144C, strain elg1, stronger effect = lower value 0.992 | S. cerevisiae deletion strains, locus YOR184W, strain ser1, stronger effect = lower value 0.914 | S. cerevisiae deletion strains, locus YOR265W, strain rbl2, stronger effect = lower value 0.997 | S. cerevisiae deletion strains, locus YOR290C, strain snf2, stronger effect = lower value 0.945 | S. cerevisiae deletion strains, locus YOR316C, strain cot1, stronger effect = lower value 0.979 | S. cerevisiae deletion strains, locus YPL051W, strain arl3, stronger effect = lower value 0.965 | S. cerevisiae deletion strains, locus YPL078C, strain atp4, stronger effect = lower value 0.969 | S. cerevisiae deletion strains, locus YPL106C, strain sse1, stronger effect = lower value 0.958 | S. cerevisiae deletion strains, locus YPL240C, strain hsp82, stronger effect = lower value 0.994 | S. cerevisiae deletion strains, locus YPR119W, strain clb2, stronger effect = lower value 0.988 | S. cerevisiae deletion strains, locus YPR141C, strain kar3, stronger effect = lower value 0.973 | S. cerevisiae deletion strains, locus YPR163C, strain tif3, stronger effect = lower value 0.985 | S. cerevisiae deletion strains, locus YPR167C, strain met16, stronger effect = lower value 0.993 | S. cerevisiae deletion strains, strain wtn01, stronger effect = lower value 1.01 | S. cerevisiae strains, strain wild type, stronger effect = lower value 0.984
active: S. cerevisiae deletion strains, locus YOR270C, strain vph1, stronger effect = lower value 0.638
